Screening results as filed in PubChem.
HEK cytotox: cytotoxic compounds in HEK 293 cells | HEK 293 viability, ATP luminescence (CellTiter-Glo), 48-72 h | Potency, µM (titrated, usually from 115 µM), inactives show at the top dose activity change, negative = cytotoxicity, actives largely listed as inhibitors | 94,000 tested, 6.6% active; also: % is scaled to controls: 0 for no effect and ±100 for the full control effect; nearly all actives have a fitted effect of over 60% in size
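Cells seeded first (HEK 293, 250 cells/well), then compound added by pintool. Incubation ran 48 or 72 hr at 37 degree Celsius. CellTiter-Glo was added and luminescence imaged after 10 min at room temperature.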
NIH3T3 tox: cytotoxic compounds in NIH 3T3 cells; NIH 3T3 viability, CellTiter-Glo ATP luminescence, 48-72 h; Potency, µM (titrated, usually from 96.7 µM), for inactives: at the highest dose activity change, negative = cytotoxicity, most hits filed as inhibitors; 94,000 tested, 4.3% active; AID 1345082; also: % is scaled to controls: 0 for no effect and ±100 for the full control effect; nearly all actives have a fitted effect of over 55% in size
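Mouse fibroblast NIH 3T3 cells, 400 per well, received compound via pintool and were incubated for 48 or 72 hr prior to CellTiter-Glo ATP luminescence measurement.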
Luciferase inh: inhibitors of firefly (Photinus pyralis) luciferase; 76,000 tested, 2.5% active; Potency, µM (doses to about 115 µM), actives largely listed as inhibitors; purified P. pyralis luciferase, luminescence, biochemical; P08659; also: % is scaled to controls: 0 for no effect and ±100 for the full control effect; nearly all actives have a fitted effect of over 65% in size
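Purified 10nM P. pyralis luciferase with 10uM D-luciferin and 10uM ATP in 50mM Tris acetate pH 7.5, 10mM Mg acetate, 0.01% Tween-20, 0.05% BSA. qHTS titration; luminescence read by CCD imager.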
GPT2 inh: inhibitors of human GPT2 alanine aminotransferase. Q8TD30. Recombinant GPT2, coupled pyruvate oxidase/HRP Amplex Red fluorescence. Potency, µM (highest dose often 57.7 µM), inactives show at the top dose activity change, negative = inhibition, most hits filed as inhibitors. 100,000 tested, 0.25% active; also: % is scaled to controls: 0 for no effect and ±100 for the full control effect; nearly all actives have a fitted effect of over 60% in size
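Fluorescence of coupled pyruvate oxidase/HRP/Amplex Red system (50uM Amplex, 30 min, dark) reports pyruvate formed by GPT2. Enzyme reaction: 10ng/uL GPT2, 2mM L-alanine, 250uM a-KG, 30 min room temperature, pH 7.5; 50uM AOA control.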
hNpr1 antagonist: human Npr1 receptor antagonism; HEK293 hNpr1 GloSensor cGMP, ANP-stimulated luminescence; Potency, µM (top dose mostly 46.3 µM), for inactives: top-dose activity change, negative = inhibition, hits mostly inhibitors; 76,000 tested, 1.6% active; P16066; AID 1347048; calls by dose curve; also: % is scaled to controls: 0 for no effect and ±100 for the full control effect; nearly all actives have a fitted effect of over 60% in size
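Compound pre-incubated 30 min at room temperature on GloSensor-loaded HEK293 cells stably carrying hNpr1 and the pGS-40F cGMP biosensor. Stimulation uses hNppA at 0.1 nM final; luminescence is taken at baseline and 20 min post-agonist.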
NPR1 antag cnf: confirmation of human Npr1 natriuretic peptide receptor antagonists | HEK293 hNpr1 cGMP GloSensor luminescence, ANP-stimulated | 1,400 tested, 76% active | AID 1347044 | shares compounds with hNpr1 antagonist | Potency, µM (doses to about 57.6 µM), for inactives: at the highest dose activity change, negative = inhibition, hits mostly inhibitors; calls by dose curve; also: nearly all actives have a fitted effect of over 70% in size
NPR2 antag: antagonizes human Npr2, subtype selectivity check. Potency, µM (highest dose often 57.6 µM), for the others: at the top dose activity change, negative = inhibition, most hits filed as inhibitors. shares compounds with hNpr1 antagonist. HEK293 hNpr2 GloSensor cGMP luminescence, CNP-stimulated. 1,400 tested, 67% active. AID 1347046; calls by dose curve; also: nearly all actives have a fitted effect of over 70% in size
Target sequence (P20594 whole entry, looked up): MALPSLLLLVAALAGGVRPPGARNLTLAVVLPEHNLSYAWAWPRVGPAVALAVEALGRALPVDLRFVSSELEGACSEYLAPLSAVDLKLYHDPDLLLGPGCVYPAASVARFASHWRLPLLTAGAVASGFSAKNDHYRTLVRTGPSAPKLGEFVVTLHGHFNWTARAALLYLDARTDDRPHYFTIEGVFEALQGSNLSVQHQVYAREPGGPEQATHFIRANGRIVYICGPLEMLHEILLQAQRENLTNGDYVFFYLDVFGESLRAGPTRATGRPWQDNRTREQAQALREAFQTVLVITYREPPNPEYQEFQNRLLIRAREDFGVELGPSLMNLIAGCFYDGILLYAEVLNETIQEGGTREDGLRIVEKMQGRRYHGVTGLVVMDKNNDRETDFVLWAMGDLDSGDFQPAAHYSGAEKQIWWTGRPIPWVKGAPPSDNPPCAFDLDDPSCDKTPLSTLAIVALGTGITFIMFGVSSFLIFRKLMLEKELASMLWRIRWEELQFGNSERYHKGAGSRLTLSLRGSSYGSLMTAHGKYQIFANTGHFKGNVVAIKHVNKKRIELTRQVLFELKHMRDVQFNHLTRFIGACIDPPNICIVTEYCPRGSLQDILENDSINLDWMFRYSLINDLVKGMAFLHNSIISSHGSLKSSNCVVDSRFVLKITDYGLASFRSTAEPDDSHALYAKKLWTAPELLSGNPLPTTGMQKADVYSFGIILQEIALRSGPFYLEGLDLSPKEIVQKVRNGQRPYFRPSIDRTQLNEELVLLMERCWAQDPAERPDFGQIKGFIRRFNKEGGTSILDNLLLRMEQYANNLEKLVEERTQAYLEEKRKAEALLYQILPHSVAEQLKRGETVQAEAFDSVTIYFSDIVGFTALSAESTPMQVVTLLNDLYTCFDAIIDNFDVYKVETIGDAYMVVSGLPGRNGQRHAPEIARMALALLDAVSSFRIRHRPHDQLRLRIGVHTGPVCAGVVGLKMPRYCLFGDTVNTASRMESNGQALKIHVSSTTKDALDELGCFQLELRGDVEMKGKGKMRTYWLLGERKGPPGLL
FLuc counter: counter-screen for Npr1 antagonists: firefly luciferase inhibitors. shares compounds with hNpr1 antagonist. purified FLuc enzyme, luminescence, Km substrate. Potency, µM (series often up to 57.6 µM), inactives show top-dose activity change, negative = inhibition, actives largely listed as inhibitors. 1,400 tested, 0.7% active. AID 1347047; also: 0% is about no effect
GloSensor ctrl: control cell line activity, Npr1 antagonist counter-screen. shares compounds with hNpr1 antagonist. HEK293 GloSensor cGMP, SNP-stimulated, luminescence. Potency, µM (top dose mostly 57.6 µM), for the others: top-dose activity change, negative = inhibition, actives largely listed as inhibitors. 1,400 tested, 69% active; calls by dose curve; also: % is scaled to controls: 0 for no effect and ±100 for the full control effect; nearly all actives have a fitted effect of over 70% in size
An asterisk follows results filed as active; [ ] = dose if it differs, or a comment. Sampled rows, rich in hits. Any-hit rate of the full collection: about 10%. Unless noted, calls follow the shape of the dose curve; as a rule, active = well fitted curve in the direction sought with a large enough effect; inconclusive = small, poorly fitted or top-dose-only effect, or another doubt; inactive = no such curve, though single readings can be large; an effect the other way counts as inactive or inconclusive. Potency is read from the fitted curve at half-maximal effect.

`Cn1c(CNC(=O)c2ccc3nccn3c2)nc2cc(C(F)(F)F)ccc21` gave HEK cytotox inconclusive, NIH3T3 tox inconclusive, Luciferase inh inactive, GPT2 inh inconclusive, hNpr1 antagonist 11.2µM*, NPR1 antag cnf 21.7µM*, NPR2 antag 19.3µM*, FLuc counter -9.6% and GloSensor ctrl 27.3µM*.
`COc1ccc(OC)c(NC(=O)N2CCCN(C)c3ccccc32)c1` gave HEK cytotox inconclusive, NIH3T3 tox inconclusive, Luciferase inh inactive, GPT2 inh inactive, hNpr1 antagonist inconclusive, NPR1 antag cnf inconclusive, NPR2 antag 12.2µM*, FLuc counter 0.2% and GloSensor ctrl -1.9%.
Screening Cc1noc(-c2ccc(OC3CN(C(=O)NCc4ccc(F)cc4)C3)cc2)n1 returned HEK cytotox inconclusive, NIH3T3 tox inconclusive, Luciferase inh inactive, GPT2 inh inactive, hNpr1 antagonist 12.6µM*, NPR1 antag cnf 27.3µM*, NPR2 antag inconclusive, FLuc counter -0.7% and GloSensor ctrl 24.3µM*.
Cc1noc(-c2cn(C3CCN(C(=O)c4cc(F)ccc4F)CC3)nn2)n1 was read as HEK cytotox -4.4%, NIH3T3 tox -10.8%, Luciferase inh inactive, GPT2 inh -5.1% and hNpr1 antagonist 14.8%.
`O=c1[nH]c2ccccc2n1C1CCN(c2nccc(-c3cccnc3)n2)CC1` gave HEK cytotox 14.1µM*, NIH3T3 tox 31.6µM*, Luciferase inh inactive, GPT2 inh -5.0%, hNpr1 antagonist 11.2µM*, NPR1 antag cnf 21.7µM*, NPR2 antag 24.3µM*, FLuc counter 1.0% and GloSensor ctrl 19.3µM*.
Screening Cc1ccc(C(=O)N2CCN(c3cc(-c4ccccc4)[nH]n3)CC2)c(C)c1 returned HEK cytotox inconclusive, NIH3T3 tox 44.7µM*, Luciferase inh inactive, GPT2 inh inactive, hNpr1 antagonist 11.2µM*, NPR1 antag cnf 24.3µM*, NPR2 antag 24.3µM*, FLuc counter 1.6% and GloSensor ctrl 21.7µM*.
`Cc1ncsc1CN1CCC2(CC1)CC(Cc1nc(-c3ccccc3)no1)CCO2` (centres undefined) gave HEK cytotox 17.8µM*, NIH3T3 tox inconclusive, Luciferase inh inactive, GPT2 inh inconclusive, hNpr1 antagonist 10µM*, NPR1 antag cnf 12.2µM*, NPR2 antag 17.2µM*, FLuc counter -9.8% and GloSensor ctrl 13.7µM*.
COc1ccc(-c2cc(N3CCC(NC(=O)c4ccc(OC)c(F)c4)CC3)n[nH]2)cc1 was read as HEK cytotox -13.1%, NIH3T3 tox -16.4%, Luciferase inh inactive, GPT2 inh inactive and hNpr1 antagonist -11.1%.
Screening CC(C)C(=O)N1CCC2(CC1)CC(N(Cc1ccc(F)cc1)C1CC1)CCO2 (centres undefined) returned HEK cytotox inconclusive, NIH3T3 tox -24.0%, Luciferase inh inactive, GPT2 inh -11.6%, hNpr1 antagonist -24.4%, NPR1 antag cnf -19.0%, NPR2 antag -15.7%, FLuc counter 0.9% and GloSensor ctrl -3.0%.
Screening COc1ccc(CN2CCc3nc(C(=O)NCCOc4ccccc4)oc3CC2)cn1 returned HEK cytotox inconclusive, NIH3T3 tox inconclusive, Luciferase inh inactive, GPT2 inh -0.6%[88.5 µM], hNpr1 antagonist inconclusive, NPR1 antag cnf 44.4µM*, NPR2 antag inconclusive, FLuc counter -0.8%[86.2 µM] and GloSensor ctrl inconclusive.
For O=C1c2ccccc2CN1C1CCN(Cc2ccc(C(F)(F)F)cc2)CC1 the results were HEK cytotox inconclusive, NIH3T3 tox inconclusive, GPT2 inh inactive, NPR1 antag cnf 21.7µM*, NPR2 antag 24.3µM*, FLuc counter 0.1% and GloSensor ctrl 19.3µM*.
`O=C(O)C1CN(C(=O)c2csc(-c3cccs3)n2)CCO1` (centres undefined) gave HEK cytotox inactive, NIH3T3 tox 4.8%, Luciferase inh inactive, GPT2 inh -3.0% and hNpr1 antagonist 3.1%.
O=C(Nc1ccc(Cl)cc1)c1nc2c(o1)CCN(CC1CCCC1)CC2 was read as HEK cytotox inconclusive, NIH3T3 tox inconclusive, Luciferase inh inactive, GPT2 inh 3.4%[88.5 µM], hNpr1 antagonist 28.2µM*, NPR1 antag cnf 35.3µM*, NPR2 antag 31.4µM*, FLuc counter -14.0%[86.2 µM] and GloSensor ctrl 25µM*.
For CC(C)CC(=O)N1CCOCC12CCN(Cc1cccc(C#N)c1)CC2 the results were HEK cytotox inconclusive, NIH3T3 tox -12.0%[138 µM], Luciferase inh inactive, GPT2 inh inactive and hNpr1 antagonist -0.9%[70.6 µM].
Screening CN1CCN(Cc2cn3c(=O)n(C)cc(-c4ccccc4F)c3n2)CC1 returned HEK cytotox inconclusive, NIH3T3 tox inactive, Luciferase inh inactive, GPT2 inh 4.1%[88.5 µM] and hNpr1 antagonist -0.3%[70.6 µM].
`O=C(NCc1ccncc1)c1nc2c(o1)CCN(Cc1ccccc1F)CC2` gave HEK cytotox inconclusive, NIH3T3 tox -26.1%[138 µM], Luciferase inh inactive, GPT2 inh 1.0%[88.5 µM] and hNpr1 antagonist inconclusive.
For Cc1cc(C(=O)N2CCC(F)(c3nc(-c4ccncc4)no3)CC2)n(C)n1 the results were HEK cytotox inconclusive, NIH3T3 tox -26.2%, Luciferase inh inactive, GPT2 inh inactive, hNpr1 antagonist 11.2µM*, NPR1 antag cnf 27.3µM*, NPR2 antag 30.6µM*, FLuc counter 1.9% and GloSensor ctrl 27.3µM*.
